The values that follow come from the supplement of paper PMC5919970.

Structures can show the parent of a compound that is named as a salt. The full ranking holds about 2,000 compounds; the median of “fractional viability relative to vehicle” is about 0.92, and the lowest 2% start at about 0.11. Many of the other results were omitted from the sample, so the lowest values are more common in it than they were.

The test has as its system TYKNU. Description: fractional viability relative to vehicle; TYKNU is a high-grade serous ovarian cancer line; higher = less growth inhibition. The note with it: 72 h, genotype: OPA1 knockout (sgOPA1 #2). In short, it runs like this:
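Drug treatment lasted 72 h, with cells grown at 37 °C in 5% CO2 in RPMI 1640 supplemented with 10% FBS. Beforehand, TYKNU control cells or their lentiCRISPRv2 knockout derivatives had been seeded at 500 cells per well into drug-stamped 384-well plates carrying a ~2100-compound library at 2 or 10 μM, in duplicate. Viability came from Cell Titer Glo luminescence, with averaged duplicate treatment wells normalised to duplicate control wells in the same plate position.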

As for `Cc1ccc(C(=O)Nc2ccc(CN3CCN(C)CC3)c(C(F)(F)F)c2)cc1C#Cc1cnc2cccnn12`, the fractional viability reads like this: (2uM) 0.67; (10uM) 0.106.
Taken in the same sequence, the figures for `CCOc1cn(-c2ccc(F)cc2C)nc1C(=O)Nc1ccc(Oc2ccnc3cc(OC)c(OC)cc23)c(F)c1` were 0.919 and 0.773.
Taken in the same sequence, the figures for `CCC1C/C(=C\c2cccnc2)C(=O)/C(=C/c2cccnc2)C1` (stereo not given) were 0.442 and 0.189.
On to `Clc1ccc(C2(c3ccc(-c4cn[nH]c4)cc3)CCNCC2)cc1`, for which the fractional viability reads like this: (2uM) 1.03; (10uM) 0.554.
As to `O=C(O)C1=C[C@@H](O)[C@@H](O)[C@H](O)C1` [Shikimic Acid], the fractional viability (2uM) was found to be 1.04 and the fractional viability (10uM) was determined as 0.875.
Taken in the same sequence, the figures for `N#C/C(=C1/SC[C@@H](c2ccc(Cl)cc2Cl)S1)n1ccnc1` [Luliconazole] were 0.989 and 0.818.
As for `O=C(NC1CCN(CCCCC2(C(=O)NCC(F)(F)F)c3ccccc3-c3ccccc32)CC1)c1ccccc1-c1ccc(C(F)(F)F)cc1` [Lomitapide Mesylate], the fractional viability (2uM) was found to be 0.887 and the fractional viability (10uM) was 0.0779.
The like results for `COc1cc(/C=C/C(=O)N2CCN(CC(=O)N3CCCC3)CC2)cc(OC)c1OC` [Cinepazide maleate] were, in that order, 0.929 and 0.991.
The like results for `C=CCc1ccc(O)c(-c2ccc(O)c(CC=C)c2)c1` [Honokiol] were, in that order, 0.957 and 1.01.
For the compound `CN1CCCN(C(=O)c2cccc(-c3ccc(/C=C4/C(=O)Nc5ccc(Cl)cc54)o3)c2)CC1`, the fractional viability (2uM) stood at 0.132 and the fractional viability (10uM) amounted to 0.0251.
With `COc1cc(O)c(CC=C(C)C)c(O)c1C(=O)/C=C/c1ccc(O)cc1` [Xanthohumol], the fractional viability was 0.841 (2uM) and 0.772 (10uM).
The like results for `C[C@H]1COC2=C1C(=O)C(=O)c1c2ccc2c1CCCC2(C)C` [Cryptotanshinone] were, in that order, 0.361 and 0.0832.
The like results for `COCCOc1nc(-c2ccc(Cl)c(Cl)c2)n(-c2ccc(NC(=O)CCl)cc2)n1` [MI-2 (MALT1 inhibitor)] were, in that order, 1 and 0.952.
The like results for `O=C(O)C(Cc1c[nH]c2ccccc12)N1C(=O)c2ccccc2C1=O` (stereo not given) were, in that order, 0.905 and 0.771.
Take `N#Cc1ccc(-c2c(-c3ncn[nH]3)sc(N3CCOCC3)c2C#N)c(F)c1`: the fractional viability reads like this: (2uM) 0.737; (10uM) 0.572.
Taken in the same sequence, the figures for `O=C(COc1ccc(Cl)cc1)NC1CCC(NC(=O)COc2ccc(Cl)cc2)CC1` (stereo not drawn) [ISRIB (trans-isomer)] were 1.09 and 0.976.
As to `Cc1cc(Nc2ncc(Cl)c(Nc3ccccc3S(=O)(=O)C(C)C)n2)c(OC(C)C)cc1C1CCNCC1`, the fractional viability reads like this: (2uM) 0.376; (10uM) 0.0286.
Taken in the same sequence, the figures for `Cn1ncnc1[C@H]1c2n[nH]c(=O)c3cc(F)cc(c23)N[C@@H]1c1ccc(F)cc1` were 0.905 and 0.986.
The like results for `CNc1cc(-c2cccc(Cl)c2Cl)nc(N)n1` were, in that order, 0.476 and 0.368.
Consider `Cc1cc(Cn2cnc3c2CC(C(=O)O)N(C(=O)C(c2ccccc2)c2ccccc2)C3)ccc1N(C)C` (stereo not given), for which the fractional viability (2uM) was 0.986 and the fractional viability (10uM) amounted to 0.95.
The like results for `Cc1c(C(=O)NN2CCCCC2)nn(-c2ccc(Cl)cc2Cl)c1-c1ccc(I)cc1` were, in that order, 0.982 and 0.754.
Taken in the same sequence, the figures for `O=C(Nc1ccccc1-c1cn2c(CN3CCNCC3)csc2n1)c1cnc2ccccc2n1` were 1.19 and 0.0331.
Taken in the same sequence, the figures for `Cc1ccccc1CN1C2=NCCN2C(=O)C2=C1CCN(Cc1ccccc1)C2` [TIC10 Analogue] were 0.878 and 0.768.
Take `Oc1nc(-c2ccc(C(F)(F)F)cc2)nc2c1CSCC2`: the fractional viability by setting is: (2uM) 1.13; (10uM) 0.683.
The like results for `Cc1cc(C)nc(NS(=O)(=O)c2ccc(NC(=S)NC(=O)COc3ccc(Br)cc3Cl)cc2)n1` were, in that order, 0.956 and 0.803.
As to `CN(C)C(=O)c1ccc(S(=O)(=O)c2ccc(NC(=O)[C@@](C)(O)C(F)(F)F)c(Cl)c2)cc1`, the fractional viability runs as follows: (2uM) 0.83; (10uM) 0.753.
Take `OCCn1cc(-c2ccc3c(c2)CC/C3=N\O)c(-c2ccncc2)n1`: the fractional viability (2uM) was 1.14 and the fractional viability (10uM) amounted to 0.942.
Taken in the same sequence, the figures for `O=C1c2ccccc2C(=O)c2c1ccc(O)c2O` [Alizarin] were 1.19 and 0.838.
Regarding `Cc1ccc(S(=O)(=O)/C=C/C#N)cc1`, the fractional viability is, setting by setting: (2uM) 0.121; (10uM) 0.09.
Turning to `CCc1cccc(CC)c1NC(=O)N1Cc2[nH]nc(NC(=O)c3ccc(N4CCN(C)CC4)cc3)c2C1`, the fractional viability runs as follows: (2uM) 1.02; (10uM) 0.885.
Taken in the same sequence, the figures for `O=C(CCCCCCC(=O)Nc1ccc([C@H]2O[C@@H](CSc3nc(-c4ccccc4)c(-c4ccccc4)o3)C[C@@H](c3ccc(CO)cc3)O2)cc1)NO` [Tubacin] were 1.06 and 0.628.
The like results for `CCCC(=O)Nc1cccc(NC(=O)c2ccccc2Br)c1` were, in that order, 1 and 1.07.
The like results for `COC(=O)N1CCN(Cc2cccc(NC(=O)Nc3ccc(C)nc3)c2F)CC1` were, in that order, 1.01 and 0.982.
For `Cn1cc(CNCC2CCN(c3ncc(C(=O)NO)cn3)CC2)c2ccccc21`, the fractional viability was determined as 0.224 (2uM) and 0.19 (10uM).
Consider `Cn1cc(-c2cnn3c(N)c(Br)c([C@@H]4CCCNC4)nc23)cn1`, for which the fractional viability by setting is: (2uM) 0.571; (10uM) 0.814.
